# The whole screen tested about 38,000 compounds, of which about 1,200 (3.2%) showed an effect of 50% or more. The median lay at about -58%. Shown is part of a subset that was picked to be rich in strong results.
# System: Plasmodium falciparum
# Experiment: Calibr Malaria Delayed Death Assay SOP
# Assay type: functional, organism-based
# Design: scale not given: in the data most compounds retested in dose-response had high values
# Conditions: concentration 4.99e-06 (unit not given; other assays of the set use mol/L)
row,SMILES,Percent Effect [%]
1,O=C(c1ccoc1)N1CC[C@H]2C[C@@H](c3nnc(C4CC4)o3)O[C@@H]2C1,-57.61
2,Cc1cccc(CS(=O)(=O)NCc2nn(C)c3c2COCC3)c1,-48
3,CNC(=O)CS(=O)(=O)NC1CCC(C)CC1 (stereo not given),0.5939
4,COCCN(C/C=C/c1ccccc1)Cc1ccccn1,20.8
5,Cc1ncncc1C(=O)N1CCOC(c2nc(C(C)C)n[nH]2)C1 (stereo not given),-146.2
6,Cc1ccc(CN2CCC3(CC2)CC3CN(C)Cc2cccnc2)o1.O=C(O)C(F)(F)F.O=C(O)C(F)(F)F.O=C(O)C(F)(F)F (stereo not given),69.86
7,CN1CCN(C2CCN(CCOc3ccccc3F)CC2)C1=O,-15.81
8,CC[C@H]1CN2CC[C@H]1C[C@@H]2CNCc1cccc(C#N)c1,34.74
9,CCn1c(CN(C)Cc2csc(C)n2)nc2cc(F)ccc21,60.85
10,Cn1c(CN2CCCCC2)cc(=O)c(O)c1CN1CCCCC1,81.24
11,COc1cc(CNC(C)c2cccc(Cl)c2)cc(OC)c1OC (stereo not given),62.46
12,O=C(c1cn(-c2ccccc2Cl)nn1)N1CCN(CCO)CC1,-52.43
13,Cn1cc(CN2CCCC3(COCCN(c4cccnc4)C3)C2)cn1.O=C(O)C(F)(F)F.O=C(O)C(F)(F)F (stereo not given),-73.12
14,Cn1ccnc1CN1CCC2(CC1)CN(c1ccccn1)CCO2.O=C(O)C(F)(F)F.O=C(O)C(F)(F)F,-263.3
15,CN(C)C(=O)CN1CCC2(CC1)COc1ccccc1S(=O)(=O)N(C)C2.O=C(O)C(F)(F)F,-44.68
16,CC(=O)NCCCNCc1ccc(Cl)c2cccnc12,-40.58
17,Cc1csc(C2CCCCN2C(=O)c2cc(C(C)C)[nH]n2)n1 (stereo not given),75.22
18,O=C(O)C(F)(F)F.O=C(O)C(F)(F)F.c1cnc(N2CCCC3(CCN(CC4CC4)C3)C2)nc1 (stereo not given),59.09
19,CCN(Cc1nc(COC)no1)C(=O)CCn1c(C)cc2ccccc21,5.524
20,CC(=O)N1CCC2(CC1)CN(C(=O)c1cccnc1)c1ccc(F)cc12.O=C(O)C(F)(F)F,-38.16
21,COc1cccc(CN(C)Cn2nc(C(C)(C)C)ccc2=O)c1,-38.19
22,COc1cccc(S(=O)(=O)N2C[C@@H](N(C)C)[C@H](C(C)C)C2)c1,72.07
23,Cc1ccccc1Oc1ncccc1CNC1CCC1,31.34
24,CCc1cnc(CN(C)C2CCN(CCCS(=O)(=O)NC)C2)o1 (stereo not given),-85.83

row,SMILES,Percent Effect [%]
1,COc1ccc(-c2cc(C3(O)CCOC(C)(C)C3)on2)cc1 (stereo not given),-20.9
2,COc1ccc2[nH]cc(-c3ccnc(N4CCC(C)CC4)n3)c2c1,-185.2
3,Cc1ccc(CN2CC[C@H]3CO[C@H](CN(C)C)[C@H]3C2)o1,-9.526
4,Cc1cccc(CNC2CCCc3c2cnn3C)c1.Cl (stereo not given),-40.76
5,O=C(Nc1cn[nH]c1)N1CCN(CCSc2ccccc2)CC1,-6.157
6,O=c1[nH]c(NC2CCCC2)nc2nccc(-c3ccco3)c12,71.56
7,CS(=O)(=O)N1CCc2c(cccc2NC(=O)NC2CCCC2)C1,-76.44
8,CCOc1ccccc1-c1noc(CN2CCCC(O)C2)n1 (stereo not given),-111.8
9,CCN1CCC2(CC1)CC(NC(=O)c1c[nH]cn1)c1ccccc1O2 (stereo not given),-75.27
10,O=C(O)C(F)(F)F.c1ccc(C[C@H]2CN(Cc3nccs3)CC[C@@H]2OCC2CC2)cc1,38.1
11,COc1ccc(C(=O)NCCN2CCC(c3cccs3)CC2)cc1OC,29.34
12,Cc1nc2cc(NCc3cnn(C)c3)ccc2n1C,-142.2
13,COCCN1C[C@@H]2[C@@H](OC)CCN(Cc3ccc(C)o3)[C@@H]2C1.O=C(O)C(F)(F)F.O=C(O)C(F)(F)F,3.217
14,Cn1[nH]c(Br)c2/c(=N\CCN)ncnc1-2,-80.01
15,O=C(C1CC1)N1CCC(C(=O)N2CCC(c3ccc(F)cc3)C2)CC1 (stereo not given),-98.79
16,Cc1ccoc1C(=O)N1CC[C@H]2[C@H](C[C@@H](CN3CCCC3)N2C)C1.O=C(O)C(F)(F)F.O=C(O)C(F)(F)F,-53.97
17,Cl.NC(Cc1nc(-c2ccccc2)no1)c1ccccc1 (stereo not given),-266.4
18,O=C(O)C(F)(F)F.O=C(O)C(F)(F)F.c1csc(CN2CCCC3(COCCN(c4cnccn4)C3)C2)c1 (stereo not given),45.61
19,Cn1cc(C(NCCc2ccccn2)c2cccc(F)c2)cn1 (stereo not given),-2.846
20,c1coc(-c2nc3c(c(NCc4n[nH]c5c4CCC5)n2)CCNCC3)c1,20.11
21,N#CCCNC(=O)c1ccn(-c2ccc3ccccn23)n1,-51.94
22,CN(C(=O)Cn1nc(-c2cccs2)ccc1=O)C1CCS(=O)(=O)C1 (stereo not given),-97.97
23,O=C(COCC1CCCO1)N(Cc1cccnc1)c1ccc(F)cc1 (stereo not given),-38.29
24,Cc1cccc(NC(=O)c2ccc(OCc3nnnn3C)cc2)n1,-114.2

row,SMILES,Percent Effect [%]
1,Cc1csc2c(N3CCC(NCCCc4ccncc4)CC3)ncnc12,63.19
2,Cn1ccnc1CNC1CCCOc2c1ccc1ccccc21 (stereo not given),76.31
3,Cc1cccc(-n2cc(CN3CCN(C)[C@@H]4CS(=O)(=O)C[C@@H]43)cn2)c1,-99.09
4,Cc1nccc(CNC(=O)N(CCCO)C2CCc3ccccc32)n1 (stereo not given),-86.6
5,Cc1ccc(CN2CCC3(CC2)CCN(Cc2ccoc2)CC3)cc1.O=C(O)C(F)(F)F.O=C(O)C(F)(F)F,92.5
6,Cn1nccc1-c1cnc2n1CCC21CCN(C(=O)C2(C)CC2)CC1,-43.4
7,O=C(Cn1nc(C(F)(F)F)c(Br)c1C1CC1)N1CCOCC1,-21.49
8,CCCNc1cc(C(=O)N2CCOCC2)nc(C)n1,-41.3
9,CCc1nc(CCNC(=O)Nc2cccc(C(=O)NC)c2C)cs1,-100.3
10,COCCN1CCC2(CC1)CC(NCc1ccc(C)s1)c1ccccc12.O=C(O)C(F)(F)F.O=C(O)C(F)(F)F (stereo not given),76.07
11,CNS(=O)(=O)c1cccc(C(C)NCc2ccc(C)o2)c1 (stereo not given),21.13
12,O=C(NCC1(O)CCC1)c1c(O)cc(Cl)cc1Cl,-101.6
13,O=C(NCCNC1CCN(c2nccs2)CC1)c1cccs1,-27.34
14,O=C(O)C(F)(F)F.O=C1CCCN1Cc1nnc2n1CCN(Cc1ccoc1)CC2,-13.9
15,NC(=O)C(CNC(=O)Cc1ccsc1)Cc1ccc(F)cc1 (stereo not given),-150.5
16,CN[C@@H](C)C(=O)N(Cc1cccc(C)c1)Cc1ccccc1OC,83.47
17,CCN(CC1CN(Cc2ncc(C)o2)CCO1)c1cccnn1 (stereo not given),-35.01
18,CCC(=O)NCC(=O)NCC1(c2c(F)cccc2F)CCCC1,72.49
19,Cn1cc(CCNC(=O)c2cc3ccccc3nc2N2CCCC2)cn1,-91.24
20,CN(Cc1cccnc1)Cc1cn2c(n1)CN(C1CCOC1)CC2.O=C(O)C(F)(F)F.O=C(O)C(F)(F)F.O=C(O)C(F)(F)F (stereo not given),-34.3
21,CNc1cc(N2CCCC2CNCc2cccc(C#N)c2)ncn1 (stereo not given),-40.51
22,O=C(CCn1cncn1)NC1CCc2nccn2C1 (stereo not given),-109.9
23,CN1CCC2(CC1)CCN(C(=O)c1onc3ccccc13)C2,-111.7
24,c1cc(CNCc2ccnc(N3CCCC3)c2)c2c(c1)OCO2,-28.94

row,SMILES,Percent Effect [%]
1,CCc1cnc(N)nc1NCCCn1nc(C)nc1C,-48.25
2,Cc1noc(C)c1CN1C[C@@H]2CC(F)(F)C[C@@H]2C1.O=C(O)C(F)(F)F,-65.49
3,NC(CC1CCCC1)c1ccc(Oc2ccccc2)cc1 (stereo not given),80.17
4,Cc1cc(C(=O)Nc2cccn(Cc3ccc(F)cc3)c2=O)on1,-10.66
5,N#Cc1cc(Cn2cnc(C3CCC3)cc2=O)ccc1F,-42.13
6,COC(=O)CCC(=O)NCc1cccnc1N1CCc2ccccc2C1,58.06
7,CC(NC(=O)N1CCNC(=O)CC1)c1c(F)cccc1Cl (stereo not given),-91.59
8,CCS(=O)(=O)c1ccc(N2CCC(NC(C)=O)CC2)cc1,-87.36
9,CNS(=O)(=O)CC(=O)N(Cc1c(F)cccc1Cl)C1CC1,-68.94
10,O=C(c1cc(F)cc2[nH]cnc12)N1CCCCC1Cn1cccn1 (stereo not given),-30.08
11,COc1ncc(C(=O)N2CCC(c3nc(C)n4ccsc34)CC2)cn1,-121.9
12,Cc1ccc(-n2cc(CN3CCOCC(CN(C)C)C3)cn2)cc1C (stereo not given),38.47
13,Cc1cc(N2CCC(NC(C)Cc3ccsc3)CC2)nc(C)n1 (stereo not given),85.1
14,COc1ccc(NC(=O)Nc2cnc(N3CCN(C)CC3)nc2)cc1Cl,87.5
15,Cc1nc(C2CCCN2CCCn2c(=O)oc3ccccc32)no1 (stereo not given),-48.08
16,N#Cc1cccc(S(=O)(=O)N2CC(CC(=O)O)c3ccccc32)c1 (stereo not given),-122.6
17,CC(=O)N1CCCN(CC(C)(O)c2cccc(C(F)(F)F)c2)CC1 (stereo not given),-93.83
18,COc1ccc(N2CCN(C(=O)c3nc(Cl)sc3C(C)C)CC2)cc1,-116.1
19,COc1ccc2oc(C(C)NC(=O)NCc3noc(C)n3)c(C)c2c1 (stereo not given),-10.38
20,CCc1[nH]c2c(CNc3cncc(C(=O)N(C)C)n3)cc(F)cc2c1C,-100.3
21,CN1CCOC(CNCC(=O)NCCC2=CCCCC2)C1 (stereo not given),-80.77
22,N#Cc1cccc(CS(=O)(=O)NCC(O)Cc2ccccc2)c1 (stereo not given),-10.83
23,Cc1c(C)n(Cc2ccncc2)c2nc3c(c(N)c12)CCCC3,-16.59

# Reference: ChEMBL document CHEMBL3988442, “University of Dundee, Small-Polar-MMV Screening Library” (2021)
